Screens as filed in PubChem.
Sampled rows, rich in hits. Any-hit rate of the full collection: about 2.1%.
PLC-gamma1 inh: PLC-gamma1 (human) inhibition, primary screen. purified PLC-gamma1, fluorogenic substrate, fluorescence. inhibition, % at 12.2 µM. 370,000 compounds, 0.84% hits; in the data active = inhibition above about 9.5%
ADAM17 inh: ADAM17 inhibition, QFRET primary screen. inhibition, % at 6.95 µM. recombinant ADAM17, EDANS/DABCYL FRET peptide cleavage. 370,000 compounds, 0.83% hits;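 active = inhibition above the mean of compounds lying between control limits plus 3 SD, set per campaign, cut at about 8.5% in these data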;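 also: 0% = DMSO-only wells as the low control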
Rce1 inh: blocks yeast Ras-converting enzyme; calls only; AID 2563; 290,000 compounds, 0.27% hits; yeast membranes, quenched prenylated peptide cleavage fluorescence;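 active = fall in fluorescence gain of 50% or more versus controls, with final raw signal at or below 3038400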;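 also: plate controls were neutral control wells for no effect and wells lacking membranes for full effect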
ADAM10 inh: inhibits human ADAM10; 370,000 compounds, 0.62% hits; inhibition, % at 7 µM; recombinant ADAM10, EDANS/DABCYL FRET peptide cleavage, 3 h; O14672;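 active = inhibition above a per-campaign cutoff equal to the mean of compounds falling between control-based bounds plus 3 SD, cut at about 20% in these data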;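 also: 0% = DMSO wells while the 100% control is not disclosed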
Target sequence (O14672 214-748 limits assumed): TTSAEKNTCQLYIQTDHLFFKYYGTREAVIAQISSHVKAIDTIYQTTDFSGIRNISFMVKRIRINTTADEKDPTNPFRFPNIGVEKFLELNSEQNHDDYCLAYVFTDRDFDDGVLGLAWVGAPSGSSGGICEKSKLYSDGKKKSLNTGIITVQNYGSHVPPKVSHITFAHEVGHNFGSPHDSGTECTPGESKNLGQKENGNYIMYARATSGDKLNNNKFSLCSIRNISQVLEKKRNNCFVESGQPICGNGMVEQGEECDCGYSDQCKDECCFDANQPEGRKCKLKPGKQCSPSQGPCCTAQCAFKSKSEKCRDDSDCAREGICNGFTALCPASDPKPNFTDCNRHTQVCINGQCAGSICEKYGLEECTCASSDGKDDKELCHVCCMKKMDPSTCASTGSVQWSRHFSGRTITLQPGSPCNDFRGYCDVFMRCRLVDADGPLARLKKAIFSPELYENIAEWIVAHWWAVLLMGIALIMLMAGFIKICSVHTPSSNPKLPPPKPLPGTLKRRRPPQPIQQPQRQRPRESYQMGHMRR
PLCb3 inh: PLC-beta3 (human) inhibition, primary screen. Q01970. Purified PLC-beta3, fluorogenic substrate, fluorescence. inhibition, % at 12.2 µM. 370,000 compounds, 0.18% hits. AID 720704;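 also: 0% = median of compound wells on plate and 100% = full blocker control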
ADAM10 ctr: ADAM10 inhibition, counter-screen for ADAM17 exosite hits; shares compounds with ADAM17 inh; recombinant ADAM10, EDANS/DABCYL FRET peptide cleavage, 3 h; inhibition, % at 6.95 µM; 2,900 compounds, 47% hits; AID 743256;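 active = mean inhibition over the triplicate runs exceeds the activity threshold set in the earlier primary screen, cut at about 20% in these data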;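 also: 0% = DMSO wells and 100% = marimastat wells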
ADAM17 confirm: human ADAM17 inhibition, confirmation; recombinant ADAM17, EDANS/DABCYL QFRET peptide cleavage; shares compounds with ADAM17 inh; inhibition, % at 6.95 µM; 2,900 compounds, 65% hits;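 active = mean inhibition across replicates above the hit cutoff set in the primary screen, cut at about 8.5% in these data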;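 also: 0% = DMSO wells and 100% = marimastat wells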
PLCg1 ctr: counter-screen for PLC-beta3 inhibitors: inhibitors of human PLC-gamma1 | 3,300 compounds, 3.1% hits | inhibition, % at 12.3 µM | AID 743258 | shares compounds with PLC-gamma1 inh | purified PLC-gamma1, fluorogenic substrate, fluorescence; in the data active = inhibition above about 9.5%
PLCbeta3 conf: human PLC-beta3 inhibition, confirmation; shares compounds with PLC-gamma1 inh; 3,300 compounds, 1% hits; purified PLC-beta3, fluorogenic substrate fluorescence; inhibition, % at 12.3 µM
* hit, by the source's call; i = inactive; · = not tested or not shown. Rule as the data show it, unless noted: active = inhibition above about 11%; inactive = the rest.

SMILES | PLC-gamma1 inh | ADAM17 inh | Rce1 inh | ADAM10 inh | PLCb3 inh | PLCg1 ctr | PLCbeta3 conf | others
Cc1ccc(-n2nnnc2CNC(=O)C2CC(=O)N(c3ccccc3)C2)cc1C (stereo unspecified) | 13* | 9.4* | i | 2 | -3 | 2 | 2 | ADAM10 ctr=1;ADAM17 confirm=4
CCOC(=O)c1cc(-c2ccccc2)sc1NC(=O)CSc1nnnn1C | 1 | -1 | i | -2 | 3 | · | ·
O=C(COC(=O)CCSc1ccccc1)Nc1ccc(F)cc1Cl | 4 | 7 | i | 7 | 1 | · | ·
CCc1ccc(OC)c(S(=O)(=O)Nc2ccc(Cc3ccncc3)cc2)c1 | 14* | 9.2* | i | 12 | -4 | -1 | 0 | ADAM10 ctr=12;ADAM17 confirm=9
CCOC(=O)/C(=C/Nc1ccc(F)cc1)[N+](=O)[O-] | 0 | -4 | i | 1 | -5 | · | ·
Cc1ccc(OCCCN2CCC(C(O)(c3ccccc3)c3ccccc3)CC2)cc1 | 3 | -6 | · | -12 | -3 | · | ·
Cc1ccc(COc2coc(CO)cc2=O)cc1 | 8 | 3 | i | 8 | 12* | -7 | -3
CCOc1ccccc1NC(=S)N1CCN(c2cccc(OC)c2)CC1 | 3 | 2 | i | -4 | -7 | · | ·
Cc1ccc(CNC(=O)CCn2nc(-c3ccc(Cl)cc3)ccc2=O)cc1 | 1 | -3 | i | -3 | -1 | · | ·
CC1CCCC(C)N1C(=O)COC(=O)COc1ccc(C#N)cc1 (stereo unspecified) | 11* | 9.8* | · | 2 | -4 | -2 | 2 | ADAM10 ctr=4;ADAM17 confirm=7
CCOC(=O)C1(CCOc2ccccc2)CCN(Cc2ccc(OC)c(O)c2)CC1 | 10* | 8 | i | 14 | 9 | -7 | -2
CCCCC1CCC(c2nc(-c3ccccn3)no2)CC1 (stereo unspecified) | 9.8* | 3 | i | 2 | 3 | -4 | -4
Cn1c(CSCc2ccccc2Cl)nnc1SCC(=O)Nc1nccs1 | 15* | -4 | i | 6 | 0 | -3 | -1
CC(C)C(C)NC(=O)COC(=O)c1cc(S(=O)(=O)N(C)C)ccc1N1CCCC1 (stereo unspecified) | · | · | i | · | · | · | ·
Oc1ccc(/C=N/N2CCN(C3c4ccccc4-c4ccccc43)CC2)c(O)c1 | -4 | -2 | i | -7 | -2 | · | ·
CCOc1ccc(S(=O)(=O)Nc2ccccc2C(=O)N2CCOCC2)cc1 | 0 | 1 | i | 3 | -2 | · | ·
CCOC(=O)N1CCN(Cc2nc3cc(NC(=O)C(C)C)ccc3n2CC)CC1 | -3 | -3 | i | -10 | -6 | · | ·
O=C1OC(Cc2ccccc2)(c2ccccc2)c2ccccc21 (stereo unspecified) | 11* | 11* | · | 18 | 11* | 0 | 0 | ADAM10 ctr=8;ADAM17 confirm=2
Cc1ncc([N+](=O)[O-])n1CC(=O)N/N=C/c1ccccc1F | 6 | 9.9* | i | 12 | 11* | 3 | 4 | ADAM10 ctr=5;ADAM17 confirm=3
CC1(Cc2c(Cl)cccc2Cl)C(=O)Nc2cc(-c3ccccc3Cl)ccc21 (stereo unspecified) | 1 | 1 | · | -9 | -2 | · | ·
C[C@H](CO)N1C[C@H](C)[C@@H](CN(C)C(=O)Nc2ccc(C(F)(F)F)cc2)Oc2ccc(NC(=O)Cc3ccccc3)cc2C1=O | 3 | 16* | · | 16 | 3 | · | · | ADAM10 ctr=17;ADAM17 confirm=9.6*
c1ccc(-c2noc(C3CCC3)n2)nc1 | 0 | -5 | i | -3 | -7 | · | ·
CCOc1ccc(C(=O)Oc2cc(C)[nH]c(=O)c2[N+](=O)[O-])cc1OCC | 10* | 4 | i | 5 | 2 | 6 | 4
CN(CCc1ccccc1)C(=O)c1ccc(NC(=O)Cc2ccc(NC(=O)C3CCN(C(=O)C4CCCC4)CC3)cc2)cc1 | 10* | 11* | · | 5 | 5 | 7 | 3 | ADAM10 ctr=9;ADAM17 confirm=9.8*
CCOC(=O)c1cnc2ccc(OCC)cc2c1N(C)Cc1ccccc1 | -2 | 9.4* | i | 7 | -2 | · | · | ADAM10 ctr=24*;ADAM17 confirm=15*
SMILES | PLC-gamma1 inh | ADAM17 inh | Rce1 inh | ADAM10 inh | PLCb3 inh | PLCg1 ctr | PLCbeta3 conf | others
COC(=O)CCC(=O)N1CCC(CCC(=O)NCc2ccc(F)cc2)CC1 | 13* | -1 | i | 1 | -3 | -4 | -5
O=C(CSc1nnc(-c2ccccc2F)n1C1CCCCC1)N1CCCC1 | 6 | -1 | i | -5 | 6 | · | ·
COc1cc2c(cc1NC(=O)CSc1nnc(-c3ccccc3C)n1Cc1ccco1)oc1ccccc12 | -1 | 10* | · | 19 | 3 | · | · | ADAM10 ctr=22*;ADAM17 confirm=15*
O=c1[nH]c2ccccc2c(O)c1O | -106 | -9 | i | -44 | -139 | · | ·
CNS(=O)(=O)c1cccc(C(=O)OCC(=O)NC2CCCC2)c1 | 9.6* | 8.9* | i | 11 | -2 | -4 | 0 | ADAM10 ctr=7;ADAM17 confirm=4
C=CC#CC1(O)CC(C)N(C)CC1C (stereo unspecified) | 1 | -8 | i | -9 | -3 | · | ·
Cc1cccc(CN2CCN(CC(=O)NCc3ccc(F)cc3)C2=O)c1 | 11* | 3 | i | 16 | 8 | -6 | -6
CC1=NN(c2ccccc2)C(=O)/C1=C/c1cccs1 | 25* | 10* | i | 18 | 16* | 1 | -1 | ADAM10 ctr=1;ADAM17 confirm=0
CC(=O)NC12CC3CC(C1)CC(C(=O)N(C)Cc1cccc(Cl)c1Cl)(C3)C2 | 13* | -2 | i | 10 | -3 | -5 | -2
COc1cc(C(=O)OCC(=O)c2cc(C)n(CC3CCCO3)c2C)ccc1OCC(=O)N1CCOCC1 (stereo unspecified) | 0 | -6 | i | 1 | -12 | · | ·
O=C(NCc1ccccc1)c1n[nH]nc1-c1ccccc1O | 17* | -5 | i | 9 | -7 | 16* | -6
O=C(NCc1ccc(F)cc1)c1cc(C2CCCCN2C(=O)c2ccc3c(c2)CCO3)on1 (stereo unspecified) | 2 | 0 | · | 2 | 2 | · | ·
Cc1ccc(NC(=O)C2C3CC4OC(=O)C2C4C3)cc1Cl (stereo unspecified) | 9.6* | 2 | i | -2 | 5 | -6 | -6
CN(C(=O)c1cccc(NC(=O)Cc2ccc(NC(=O)C3CCN(C(=O)CCc4ccccc4)CC3)cc2)c1)C1CCCC1 | -2 | 1 | · | 8 | 2 | · | ·
O=C(NCc1cccs1)C1C(=O)Nc2ccccc2C(=O)N1Cc1ccccc1 (stereo unspecified) | -1 | -11 | · | -38 | -6 | · | ·
